Consider 23 molecules from PubChem BioAssay (NCATS).

Molecules are shown by their SMILES. “And” between values parts separate entries of the source, which are not always exact repeats. Equal values may be shown once. Inconclusive results are not listed. Unmarked numbers belong to inactive results. The source made the active and inactive calls. Calls come from the whole dose curve; as a rule, active = well fitted inhibition curve with a large enough effect; inconclusive = small, poorly fitted or top-dose-only effect; inactive = flat fitted curve, though single readings scatter.

One test deals with CRL-7250. The experiment in a line: Cytotoxic Profiling of Annotated Libraries Using Quantitative High-Throughput Screening (AID 1296008). For max response: % is set by controls: 0 for no effect and ±100 for the full control effect. Note: potency is the fitted concentration of half-maximal effect. As to conditions: Five cell lines viability, CellTiter-Glo ATP luminescence, 48-72 h; max response: active compounds read low. Summed up: (§1)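 Cells exposed to compounds for 48 or 72 hr at 37 degrees Celsius. Viability read as ATP-coupled luminescence with CellTiter-Glo after 10 min at room temperature.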
On the technique in general: ATP-based viability assays read luminescence as a measure of living cells.

The next test relates to HEK293. The description is as above. The settings on record: Five cell lines viability, CellTiter-Glo ATP luminescence, 48-72 h; max response: active compounds read low. The essentials:
as §1

Test [1] deals with HaCat. The description is as above. The settings on record: Five cell lines viability, CellTiter-Glo ATP luminescence, 48-72 h; max response: active compounds read low. The essentials:
as §1

Another test deals with KB-3-1. Described as above. The settings on record: Five cell lines viability, CellTiter-Glo ATP luminescence, 48-72 h; max response: active compounds read low. The essentials:
as §1

A further test has as its system NIH3T3. The test is described as above. The settings on record: Five cell lines viability, CellTiter-Glo ATP luminescence, 48-72 h; max response: active compounds read low. The essentials:
as §1

In test [2] the test system is HACAT. The experiment in a line: qHTS assay to identify novel small-molecules to repurpose for Merkel cell carcinoma treatment (AID 1296009). The settings on record: MCC and control cell lines, CellTiter-Glo viability, 72 h; at 44.8 µM (top of the series) unless noted. Summed up: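 CellTiter-Glo luminescence after 72 hr compound exposure at 37 degree celsius gave cell viability. Libraries NPC and MIPE were run as 8- and 11-point dose responses; RLUs normalized to DMSO (negative) and no-cell (cytotoxicity) controls.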
(qHTS replaces the single test concentration by a dilution series.)
Note: nearly all actives have a fitted effect of over 60% in size.

As to `CCOc1ccc(NS(=O)(=O)c2ccc(N)cc2)nn1`, the max response was 2.59% in the test on CRL-7250, 1.89% in the test with HaCat [1], -7.66% in the test on KB-3-1 and 3.16% in the test with NIH3T3. Moreover, the molecule was classed as inactive with HEK293.
For `C1=CC2C3C=CC(C3)C2C1` (stereo not drawn), the outcome in the test on CRL-7250 and with HEK293 was inactive. For the same molecule, the max response in the test on HaCat [1] is -9.73%; with KB-3-1, -6.71%; in the test with NIH3T3 it was 0.366%.
In the case of `CC(=O)CC/C=C(\C)CC/C=C(\C)CC/C=C(\C)CCC=C(C)C`, the molecule was classed as inactive with CRL-7250 and in the test on HEK293. Also, the results for the max response in the test on HaCat [1], with KB-3-1 and in the test on NIH3T3 were -9.87%, -13.4% and -3.99%, respectively.
Consider `COc1cc(NS(=O)(=O)c2ccc(N)cc2)nc(C)n1`, for which the max response in the test on CRL-7250 is -6.73%; in the test with HaCat [1], -7.5%; in the test on NIH3T3 it was 4.73%. The molecule was classed as inactive with HEK293 and with KB-3-1.
With `OC[C@]1(O)OC[C@@H](O)[C@H](O)[C@@H]1O`, the max response with CRL-7250 was -7.2%; in the test on HaCat [1], -0.702%; in the test with KB-3-1 it was -6.46%. In addition, the result in the test with HEK293 and in the test with NIH3T3 was inactive.
Take `CC(=O)[C@H]1CC[C@H]2[C@@H]3C=CC4=CC(=O)CC[C@@]4(C)[C@@H]3CC[C@]12C`: the max response with CRL-7250 was -2.73% and 1.98%; in the test with HEK293, -2.74%; with HaCat [1], -26.7%; in the test with KB-3-1, -2.29%; with NIH3T3, -20.6% and 1.55%. In addition, the molecule was called inactive in the test on HaCat [1] and in the test with HACAT [2].
For the molecule `Cn1cc(S(C)=O)c(=O)c2ccc(F)cc21` (stereo not drawn), the max response in the test with CRL-7250 was -2.16%; in the test with HEK293 it was -2.1%; in the test on HaCat [1], -31%; with KB-3-1, 2.67%. Also, the call in the test on NIH3T3 was inactive.
For `C[N+]1(CC2COC(c3ccccc3)(c3ccccc3)O2)CCCCC1` (stereo not drawn), the max response was 1.41% in the test on CRL-7250, -14.4% in the test with HaCat [1], -21.8% in the test on KB-3-1 and -38.8% in the test on NIH3T3. Moreover, the Potency with HEK293 was 10 µM (active).
In the case of `CC(=O)OCC[N+](C)(C)C`, the max response in the test with CRL-7250 is -0.18%; with HaCat [1] it was -14.7%; with KB-3-1, 2.39%; in the test with NIH3T3, 3.81%. For the same molecule, in the test on HEK293, the molecule was classed as inactive.
The corresponding values for `Cc1ccccc1N1CCN(CCc2nnc3n2CCCC3)CC1` are -7.88%, -11.8%, -5.62%, 4.77% and “inactive”.
For `O=P(O)(O)OCC(O)CO` (stereo not drawn), the max response in the test with CRL-7250 was -2.69%; in the test with HEK293, -2.36%; with HaCat [1], 0.361%; in the test on KB-3-1, -6.39%. In the test on NIH3T3, the outcome was inactive.
Turning to `COc1cc(C(=O)OC(COCCC(C)C)CN2CCOCC2)cc(OC)c1OC` (stereo not drawn), the max response with CRL-7250 was -2.39%; in the test on HaCat [1] it was -1.64%; in the test with NIH3T3, 3.87%. For the same molecule, the molecule was classed as inactive in the test with HEK293 and in the test on KB-3-1.
For `O=C(NN1CCCC1)NS(=O)(=O)c1ccc(Cl)cc1`, the max response in the test on CRL-7250 is -14.3%; in the test with HEK293 it was 2.09%; with HaCat [1], -45.6%; in the test on KB-3-1 it was 5.98%; with NIH3T3, 4.71%.
Turning to `Nc1ncnc2n[nH]c(Nc3ccc(F)cc3)c12`, the Potency in the test on CRL-7250 was 10.3 µM (active).
With `CCOC(=O)c1ccc(OCCN2C[C@H](O)[C@@H](O)[C@H](O)[C@H]2CO)cc1`, the max response with CRL-7250 is -7.54%; in the test on HEK293 it was -10.3%; in the test on HaCat [1], -6.67%; with NIH3T3 it was -0.529%. In addition, the outcome with KB-3-1 was inactive.
Regarding `Brc1ccc([C@H]2CN3CCSC3=N2)cc1`, the max response was -3.15% in the test with CRL-7250, 3.24% with HEK293, -7.1% in the test with HaCat [1] and 5.27% in the test on KB-3-1. The call in the test on NIH3T3 was inactive.
With `C=CC[N+]1([C@H]2C[C@H]3[C@@H]4CC[C@H]5C[C@H](OC(C)=O)[C@@H](N6CCCCC6)C[C@]5(C)[C@H]4CC[C@]3(C)[C@H]2OC(=O)CC)CCCCC1`, the max response with CRL-7250 is -0.558%; in the test on HEK293 it was 0.459%; in the test with HaCat [1], 4.73%; with NIH3T3 it was -0.979%. Moreover, the outcome in the test on KB-3-1 was inactive.
On to `Nc1c(NC/C=C\COc2cc(CN3CCCCC3)ccn2)c(=O)c1=O`, for which the max response in the test on CRL-7250 is -21.7%; in the test on HEK293, -20.2%; in the test on HaCat [1] it was -11%; in the test with NIH3T3, 0.202%. Besides, the Potency with KB-3-1 was 23.1 µM (active).
Take `O=C(CO)[C@@H](O)[C@H](O)[C@@H](O)CO`: the molecule was classed as inactive in the test on CRL-7250, in the test with HEK293 and with NIH3T3. Further, the max response in the test with HaCat [1] was 3.88%; with KB-3-1 it was -7.71%.
For `CCN(CC)CCOc1ccc(/C(=C(\Cl)c2ccccc2)c2ccccc2)cc1`, the max response in the test with CRL-7250 is -10.3% and -19.3%.
As for `O=C(O)Cc1ccc(OCCNC[C@H](O)c2ccccc2)cc1`, the call with CRL-7250 was inactive. The max response is -3.07% with HEK293, 2.67% in the test with HaCat [1], -1.64% with KB-3-1 and 0.971% with NIH3T3.
Turning to `CCOC(=O)N1CCC(Nc2ccc(Cl)cc2N)CC1`, the max response in the test with CRL-7250 is 2.37%; with HEK293, -13.9%; in the test with HaCat [1] it was -14.7%.
As for `COc1ccc([C@@H]2Sc3ccccc3NC(=O)[C@@H]2O)cc1`, the max response in the test on CRL-7250 was -22.1%.
